The test in a line: NCI Yeast Anticancer Drug Screen. Data for the rad18 strain (AID 177). To be noted: S. cerevisiae rad18 mutant growth inhibition, hits give high values. Here is the method: Growth inhibition of yeast strains with defined genetic alterations is measured as a screen for potential anti-cancer activity. Selected strains with alterations in DNA damage repair or cell cycle control were exposed to compounds and growth inhibition was measured relative to vehicle treated controls. The strain used in this assay is rad18

Drawing on PubChem BioAssay (NCI), this text covers growth inhibition for 8 molecules.

The structures appear in SMILES notation. The panel holds about 79,000 compounds, 15% with a hit somewhere; the sample as a whole holds those more often. Unmarked numbers belong to inactive results. Activity calls are given as the source filed them. Rule as the data show it: active = growth inhibition above about 70%; inactive = the rest.

Turning to `C[n+]1c(-c2ccc(NC(=O)c3ccc(C(=O)Nc4ccc(-c5cn6ccccc6[n+]5C)cc4)cc3)cc2)cn2ccccc21`, the growth inhibition runs as follows: (at 1.2 µM) 4%; (at 3.7 µM) 2%; (at 11.0 µM) 24%; (at 33.0 µM) 81% (active); (at 100.0 µM) 92% (active).
The matching figures for `CN(Cc1cccc2ccccc12)Cc1cccc2ccccc12`: 9%, 6%, -20%, 11% and 6%.
On the same counts, the results for `Cc1ccc2nc(N/N=C/c3ccc(C)s3)cc(C)c2c1` are -8%, -1%, 2%, 99% (active) and 93% (active).
For `CCc1nc2ccc(N=Nc3c(O)ccc4ccccc34)cc2[nH]1`, the growth inhibition (at 1.2 µM) is -8%; the growth inhibition (at 3.7 µM) is -10%; the growth inhibition (at 11.0 µM) was 1%; the growth inhibition (at 33.0 µM) is 21%; the growth inhibition (at 100.0 µM) is 95% (active).
Turning to `Cc1ccc(S(=O)(=O)N/N=C/c2c(O)ccc3ccccc23)cc1`, the growth inhibition (at 1.2 µM) is 8%; the growth inhibition (at 3.7 µM) is 17%; the growth inhibition (at 11.0 µM) is 87% (active); the growth inhibition (at 33.0 µM) was 87% (active); the growth inhibition (at 100.0 µM) was 83% (active).
`O=C1c2ccccc2-c2ccc(NC(=O)C3CCCCC3C(=O)O)cc21` (stereo not given): the growth inhibition reads like this: (at 1.2 µM) 12%; (at 3.7 µM) 2%; (at 11.0 µM) 16%; (at 33.0 µM) 31%; (at 100.0 µM) 72% (active).
For `CCCCCC/C(C)=N/Nc1ccc([N+](=O)[O-])cc1[N+](=O)[O-]`, the growth inhibition is -8% (at 1.2 µM); -9% (at 3.7 µM); -8% (at 11.0 µM); -1% (at 33.0 µM); -36% (at 100.0 µM).
For `O=c1[nH]cc(F)c(=O)[nH]1`, the growth inhibition is 0% (at 1.2 µM); 10% (at 3.7 µM); 46% (at 11.0 µM); 68% (at 33.0 µM); 86% (active) (at 100.0 µM).
